Rows were chosen to be rich in hits. Some 3.4% of all compounds tested hit in one or more screens of this group.
PAFAH1B2 inh: blocks human PAF acetylhydrolase 1b catalytic subunit 2 | P68402 | recombinant PAFAH1B2, FP-rhodamine activity probe, fluorescence polarization | inhibition, % at 3.39 µM | 1.2% of 340,000 active;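 active = inhibition above the mean of all tested compounds plus 3 SD, cut at about 24% in these data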;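 also: 0% = enzyme with DMSO and 100% = wells lacking PAFAH1B2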
PAFAH2 FP inh: inhibitors of human PAFAH2; recombinant PAFAH2, FP-rhodamine activity probe, fluorescence polarization; inhibition, % at 3.39 µM; 0.99% of 340,000 active;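 active = inhibition above the mean over all tested compounds plus 3 SD, cut at about 30% in these data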;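 also: inhibitors block probe labeling of enzyme so polarization drops; 0% = enzyme with DMSO and 100% = wells lacking PAFAH2 protein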
pPAFAH FP inh: pPAFAH (human) enzyme inhibition; AID 463082; recombinant pPAFAH, FP-rhodamine probe fluorescence polarization; inhibition, % at 3.39 µM; Q13093; 1.5% of 330,000 active;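 active = inhibition above the mean inhibition across the screen plus 3 SD, cut at about 25% in these data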;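 also: inhibitors block binding of the rhodamine activity-based probe so polarization drops; 0% = enzyme with DMSO and 100% = wells lacking pPAFAH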
Target sequence (Q13093 whole entry, looked up): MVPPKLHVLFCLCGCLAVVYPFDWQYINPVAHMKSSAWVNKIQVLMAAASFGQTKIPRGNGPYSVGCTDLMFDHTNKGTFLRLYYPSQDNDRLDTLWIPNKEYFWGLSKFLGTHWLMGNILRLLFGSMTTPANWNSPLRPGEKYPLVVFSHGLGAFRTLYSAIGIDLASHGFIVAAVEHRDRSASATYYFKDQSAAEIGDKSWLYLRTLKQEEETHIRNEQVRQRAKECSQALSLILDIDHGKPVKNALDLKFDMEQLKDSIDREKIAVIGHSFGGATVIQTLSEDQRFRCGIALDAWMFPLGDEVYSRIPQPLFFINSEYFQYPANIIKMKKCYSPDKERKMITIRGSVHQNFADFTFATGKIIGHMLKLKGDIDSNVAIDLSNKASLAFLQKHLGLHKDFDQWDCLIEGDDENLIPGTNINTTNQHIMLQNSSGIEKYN
PP1 inh: blocks human PP1-alpha phosphatase, a PP5 counter-screen; P62136; purified PP1alpha, OMFP fluorescence; inhibition, % at 6.7 µM; 0.9% of 320,000 active;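 active = inhibition above the mean inhibition of all tested compounds plus 3 SD, computed separately for each screening campaign, cut at about 15% in these data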
PAFAH1B3 inh: blocks human PAF acetylhydrolase 1B catalytic subunit 3 | inhibition, % at 3.39 µM | 0.28% of 340,000 active | recombinant PAFAH1B3, FP-rhodamine probe, fluorescence polarization | AID 492972 | Q15102;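 active = inhibition above the screen-wide average of all tested compounds plus 3 SD, cut at about 25% in these data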;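 also: 0% = enzyme with DMSO only and 100% = wells lacking PAFAH1B3 protein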
PP5 primary: blocks human protein phosphatase 5 activity; inhibition, % at 6.7 µM; 0.18% of 320,000 active; AID 1987; purified PP5c, OMFP substrate fluorescence; P53041;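 active = inhibition above the campaign's mean inhibition across all tested compounds plus 3 SD, cut at about 9.5% in these data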;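 also: 0% = DMSO only and 100% = 100 µM cantharidin control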
An asterisk follows results filed as active; . = no result shown.

SMILES	PAFAH1B2 inh	PAFAH2 FP inh	pPAFAH FP inh	PP1 inh	PAFAH1B3 inh	PP5 primary
Cn1c(SCC(=O)Nc2ccc3[nH]c(=O)[nH]c3c2)nnc1-c1ccc(F)cc1	7	5	4	-3	14	4
CN(C)S(=O)(=O)c1cccc(COC(=O)c2ccc(Cl)cc2O)c1	4	2	11	4	0	0
O=C(NCCCN1CCCC1=O)c1cccc(S(=O)(=O)Nc2ccc(F)cc2)c1	-1	1	34*	-1	3	0
Cc1[nH]c2ccc(C(=O)OC(C)C(=O)N(C)C3CCCCC3)cc2c1C (configuration not stated)	-2	-2	.	.	4	.
CC1SC2(NC1=O)C1CC3CC(C1)CC2C3 (configuration not stated)	28*	1	1	1	0	2
O=S(=O)(NCCc1ccccc1)c1ccc(Br)cc1	28*	3	7	1	10	0
Nc1c(C(=O)NC2CCCC2)c2nc3ccccc3nc2n1/N=C/c1ccco1	0	1	6	-3	10	0
Cc1ccc(-n2c(C)cc(/C=C3\SC(=O)NC3=O)c2C)cc1	5	4	14	2	12	1
O=C1CC(c2ccco2)Cc2nc(Nc3nc(-c4ccccc4)c4ccccc4n3)ncc21 (configuration not stated)	-1	-10	0	26*	-4	0
O=C(/C=C/c1ccc(-c2ccccc2)o1)c1ccccc1	-1	6	27*	1	8	-4
COc1ccc(N2CC(C(=O)OC(C)C(=O)c3ccccc3)CC2=O)cc1 (configuration not stated)	2	-1	5	-2	10	0
Cc1ccc(NC(=O)C(=O)NCCN2CCN(S(C)(=O)=O)CC2)cc1C	4	1	3	-1	6	2
Cc1ccccc1-c1cc(C(=O)NCC2CC2)nn1CC1CC(c2cccc([N+](=O)[O-])c2)=NO1 (configuration not stated)	4	5	7	1	-2	3
CC[C@]12c3[nH]c4cc(CCC(=O)N(C)C)ccc4c3CCN1C(=O)[C@@H](CC(=O)NC/C=C(\C)CCC=C(C)C)C[C@@H]2C(=O)N1CCN(C(=O)C2CC2)CC1	2	-5	29*	.	10	.
CCOc1ccc(NC(=O)Cn2nnc(C(=O)NCc3ccc4c(c3)OCO4)c2N)cc1	4	-1	6	5	1	2
NC(=S)NN=C1CCCCCCCCCC1	28*	7	.	.	3	.
Cc1ccc(NS(=O)(=O)c2ccc(C(=O)NCc3ccccn3)cc2)cc1	6	2	31*	2	7	3
C=CCn1c(SCC(=O)c2ccc(O)c(O)c2)nnc1-c1cccc(OC)c1	6	24	28*	-6	12	-1
Cc1cccc(NC(=O)CN2C(=O)N/C(=C/c3cc(C)n(-c4cccnc4)c3C)C2=O)c1	-1	6	10	10	-6	-1
COc1ccc(CN2C(=O)C(CC(C)C)Nc3ncnc(N4CCCCC4)c32)cc1 (configuration not stated)	7	6	-2	16*	5	3
CCCCCNC(=O)C(C)Sc1ccc(Cl)cc1 (configuration not stated)	30*	4	-2	-2	3	0
Cc1nnc(SCC(=O)N2CCN(S(=O)(=O)c3ccc(Cl)cc3)CC2)[nH]c1=O	30*	4	-6	-6	3	5
Cc1cccc(NC(=O)COC(=O)Cc2cccs2)c1C	1	8	25*	-8	12	0
O=C(Nc1cccc2ccccc12)c1ccc([N+](=O)[O-])o1	-5	4	5	0	5	1
CCOC(=O)/C(=C\c1c[nH]c2ccccc12)NC(C)=O	4	-6	4	-2	7	-2
SMILES	PAFAH1B2 inh	PAFAH2 FP inh	pPAFAH FP inh	PP1 inh	PAFAH1B3 inh	PP5 primary
CCOC(=O)Cc1csc(SCC(=O)Nc2nccs2)n1	7	0	2	-4	5	-2
Cn1cc(S(=O)(=O)Nc2ccc(F)c(Cl)c2)c(=O)n(C)c1=O	6	7	2	-1	-5	-1
O=C(N/N=C/c1ccncc1)c1cc([N+](=O)[O-])cc([N+](=O)[O-])c1O	3	-5	32*	0	15	-1
Cc1cc(N2CCCC2=O)cc(C)c1S(=O)(=O)NCCOc1ccc(C(C)(C)C)cc1	40*	2	3	1	2	5
CN(c1ccc(OC(=O)CN2C(=O)NC3(CCCC3)C2=O)cc1)S(=O)(=O)c1ccccc1	2	5	3	-1	1	2
Cc1ccc(C)n1-c1sc2c(c1C(=O)O)CCCC2	2	16	26*	0	-2	2
CCCN=C(C)c1c(-c2ccccc2)[nH]n(-c2nc3ccccc3s2)c1=O	-1	-4	6	2	0	2
Cc1ccc(N2CC(C(=O)OCC(=O)Nc3ccc(Cl)cc3)CC2=O)cc1 (configuration not stated)	-2	-3	9	1	3	3
CCOC(=O)C1Nc2ccccc2C2C(O)C(O)CC12 (configuration not stated)	14	13	18	-1	38*	0
Cc1ccc(C=C2C(Cl)=C(Cl)C(Cl)=C2Cl)cc1	.	.	41*	3	.	-1
O=C(N/N=C/c1ccc[nH]1)c1cc2ccccc2cc1O	7	10	25*	5	22	2
COc1cc(/C=C2\SC(=Nc3ccccc3OC)NC2=O)ccc1O	-3	12	12	6	5	2
CCC(=O)Nc1cccc(C(=O)OCC(=O)c2ccccc2Cl)c1	-1	41*	3	-4	5	2
CCN(CC(=O)Nc1ccc(NC(C)=O)cc1)C(=O)CCCOc1ccc(C(C)(C)C)cc1	9	-2	19	1	4	2
O=S(=O)(c1ccccc1)C1CC1(c1ccccc1)c1ccccc1 (configuration not stated)	8	5	.	.	5	.
COC(=O)[C@H](CC(C)C)N1Cc2cc(OC)cc(OC)c2-c2ccccc2S1(=O)=O	6	-5	6	.	6	.
Cc1ccc(SCC(=O)NCC2CCCO2)cc1 (configuration not stated)	25*	0	1	-5	-1	1
Cc1csc(SCC(=O)NC(C)c2ccccc2)n1 (configuration not stated)	3	2	3	3	-6	-1
CCCCCCNC(=O)C(=O)NCCc1ccc(Cl)cc1	-2	-4	-2	-3	7	0
O=C(O)CCCCCCCCCCCc1ccccc1	55*	16	25*	10	10	3
O=C(Cc1ccccc1F)NNC(=O)c1ccncc1	7	1	2	3	4	0
CC(C)=CCC/C(C)=C/CNC(=O)C[C@H]1C[C@H](C(=O)N2CCOCC2)[C@@]2(C)c3[nH]c4cc(CCC(=O)N(C)C)ccc4c3CCN2C1=O	-2	-1	30*	.	2	.
O=S(=O)(c1ccc(F)cc1)N1CCC2(CC1)OCCN2S(=O)(=O)c1cccs1	28*	8	14	-4	1	1

Compound activity: PubChem, The Scripps Research Institute Molecular Screening Center
